Assay outcomes as filed in PubChem.
12-hLO inh – inhibitors of human 12-lipoxygenase (ALOX12) | Potency, µM (titrated, usually from 57.1 µM), for inactives: at the highest dose activity change, negative = inhibition, most hits filed as inhibitors | purified 12-hLO, xylenol orange hydroperoxide absorbance | P18054 | 0.12% of 150,000 active; note: potency is the fitted concentration of half-maximal effect; nearly all actives have a fitted effect of over 55% in size
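Lipoxygenase turnover measured by absorbance at 573 and 405 nm after Fe-XO development. Human 12hLO 150 nM, arachidonate 40 uM, pH 7.0 Hepes buffer with detergent; 15 min compound preincubation, 30 min reaction.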
15-hLO-2 inh – inhibitors of human 15-lipoxygenase 2 (ALOX15B); O15296; purified 15hLO-2, xylenol orange hydroperoxide absorbance; Potency, µM (series often up to 57.1 µM), for inactives: at the highest dose activity change, negative = inhibition, most hits filed as inhibitors; 0.56% of 110,000 active; AID 881; note: potency is the fitted concentration of half-maximal effect; nearly all actives have a fitted effect of over 60% in size
Target sequence (O15296 whole entry, looked up): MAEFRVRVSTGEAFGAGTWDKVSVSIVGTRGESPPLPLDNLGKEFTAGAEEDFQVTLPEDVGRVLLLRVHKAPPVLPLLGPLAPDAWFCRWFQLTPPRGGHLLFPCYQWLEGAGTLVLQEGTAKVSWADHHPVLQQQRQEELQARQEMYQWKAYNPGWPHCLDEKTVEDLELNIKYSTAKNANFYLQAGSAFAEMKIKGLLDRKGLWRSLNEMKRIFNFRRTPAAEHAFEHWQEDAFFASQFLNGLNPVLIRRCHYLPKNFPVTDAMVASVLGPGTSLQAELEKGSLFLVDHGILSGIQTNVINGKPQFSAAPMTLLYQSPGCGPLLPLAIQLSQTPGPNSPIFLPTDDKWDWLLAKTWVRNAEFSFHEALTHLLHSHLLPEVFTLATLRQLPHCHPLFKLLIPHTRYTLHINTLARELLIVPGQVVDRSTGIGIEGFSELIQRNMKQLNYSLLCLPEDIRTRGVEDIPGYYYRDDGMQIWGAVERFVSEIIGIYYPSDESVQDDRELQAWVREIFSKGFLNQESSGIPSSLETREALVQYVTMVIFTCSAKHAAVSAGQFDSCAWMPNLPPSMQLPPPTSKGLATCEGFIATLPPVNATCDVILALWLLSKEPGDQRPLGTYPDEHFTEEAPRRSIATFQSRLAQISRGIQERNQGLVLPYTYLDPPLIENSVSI
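Read-out: hydroperoxide product oxidises ferrous iron, measured as xylenol orange complex via the 573-to-405 nm absorbance ratio after 30 min. Reaction: 50 nM enzyme, 15 min compound preincubation, 45 uM arachidonic acid, 90 min RT, Hepes pH 7.5 with Triton X-100.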
PNC inhibitor – perinucleolar compartment assembly inhibition. PC3M PTB-GFP, PNC prevalence imaging, 16 h; hits give low values. activity change (PNC), negative = inhibition, % at 10 µM. 3.1% of 140,000 active. AID 2417;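 active = readout at or below -70, meaning at least 70% loss of cells showing the perinucleolar compartment, a nuclear body marking cancer cells; inconclusive = readout between -30 and a set limit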;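 note: plate controls were DMSO wells for no effect and camptothecin positive control wells for full effect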
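Compounds are pinned in duplicate onto adhered PC3M cells stably expressing GFP-tagged PTB and incubated 16 h at 37 C. Cells are then fixed, nuclei stained with Hoechst, and PNC-positive cells counted.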
Numbers without * were called inactive; ? = inconclusive; . = no result given; [ ] = another dose, or the depositor's remark. Sampled rows, rich in hits. Any-hit rate of the full collection: about 3.1%. Unless noted, calls come from the whole dose curve; as a rule, active = well fitted curve in the direction sought with a large enough effect; inconclusive = small, poorly fitted or top-dose-only effect, or another doubt; inactive = no such curve, though single readings can be large; an effect the other way counts as inactive or inconclusive. Unless noted, % is set by controls: 0 for no effect and ±100 for the full control effect.

SMILES	12-hLO inh	15-hLO-2 inh	PNC inhibitor
Cc1c(C(=O)N/N=C/C(C)C)[nH]c2ccc([N+](=O)[O-])cc12	-2%	.	39
CCc1nc(N[C@@H](CC(C)C)C(=O)O)c2oc3ccccc3c2n1	3%	2%	32
O=C(Oc1ccccc1)N1CCC2(CC1)CCN(c1cccc(-c3ccccc3)c1)CC2	-5%	13%	.
CN(C)CCCNC(=O)COc1ccc(Br)cc1Cl	0%	.	-87*
Cc1ccc2cc(CN(Cc3ccccc3)Cc3nnnn3C3CCCC3)c(=O)[nH]c2c1	-12%	2%[2.29 µM]	34
COC(=O)CCc1c(C)nc(N)[nH]c1=O	8%	-1%	-112*
COc1ccccc1N1CCN(C(=O)c2oc3ccc(F)cc3c2C)CC1	-8%	.	220
O=C(NN1CCOCC1)c1cc(S(=O)(=O)Nc2cccc(C(F)(F)F)c2)ccc1Cl	-1%	.	-98*
N#CCCn1c(=O)c(-c2cc(F)cc(F)c2)nc2cnc(N3CCOCC3)nc21	.	1%	.
O=C(c1ccncc1)N1CCC2(CCCN(c3ncccn3)C2)CC1	0%	3%	.
CCCCNC(=O)c1onc(CSc2ccccc2F)c1C(=O)O	-5%	-9%	16
Cc1cccc(NC(=O)CCc2ccc(C)o2)c1	3%	-2%	-80*
C(=N\Nc1nn[nH]n1)/c1ccccc1	-7%	-8%	34
COc1cccc(-c2nc(-c3ccccn3)no2)c1OC	-3%	-2%	-84*
COc1cccc2c1C(=O)c1c(O)c3c(c(O)c1C2=O)C[C@@](O)(C(=O)CO)C[C@@H]3O[C@H]1C[C@H](N)[C@H](O)[C@H](C)O1	-3%	21%	-115*
Cc1ccc(/C=N/n2c(-c3ccco3)n[nH]c2=S)s1	0%	.	-113*
Cc1cc(C)cc(NC(=O)CCC(=O)Nc2cc(C)on2)c1	3%	.	-100*
COc1cc(Cl)c(C)cc1NC(=O)CSc1ccccc1	-2%	.	-125*
COc1ncc2nc(C)c(=O)n(CCC#N)c2n1	-5%	-7%	.
C/C=C(/C)C#N	2%	-7%	.
CC1CCN(C(=O)CSc2nnc(-c3ccc(S(=O)(=O)N4CCOCC4)cc3)n2C)CC1	-2%	.	-100*
OC1CCCC1	0%	-9%	.
COc1ccc2c(c1)N(CC[C@H]1CCCCN1C)c1ccccc1S2	2%[11.4 µM]	0%[11.4 µM]	.
Cc1nn(-c2cc(N3CCCCCC3)ccc2[N+](=O)[O-])c(=O)c2ccccc12	1%	-28%	55
COc1ccc(-c2nc3c(c4c2C[C@H](c2ccccc2)OC4)CN(C(=O)Nc2cccc(C#N)c2)CC3)c(C)c1	-4%[11.4 µM]	.	.
SMILES	12-hLO inh	15-hLO-2 inh	PNC inhibitor
O=C(CCN1C(=O)c2ccccc2C1=O)Nn1cnnc1	-4%	-3%	34
CCN(CC)CCn1c(-c2ccccc2)nc2c(NCCO)nc(C)nc21	2%	12%	.
COCCn1c(=O)c(-c2ccc(F)cc2)nc2cnc(OC)nc21	.	0%	.
CC(C)OC(=O)c1ccc(COC(=O)c2cccc(-c3nnc(-c4ccccc4)o3)c2)cc1	-6%	.	?
Cc1ccc(C(=O)OCC(=O)c2c[nH]c3ccccc23)cc1	0%	.	68
O=C(NCc1ccccc1)[C@@H]1C[C@H]1[C@@H](NP(=O)(c1ccccc1)c1ccccc1)c1ccccc1	-3%	6%	22
COC(=O)CNC(=O)C1(C)C=CC2(CCCCC2)N1C(C)=O (centres undefined)	1%	4%	.
CCOC(=O)c1cc(CC)sc1/N=C/c1c(O)ccc2ccccc12	-5%	.	-88*
COCCNC(=O)COc1ccc(Br)cc1Cl	4%	1%	16
CC(C)C[C@@H](CC(=O)N[C@@H](CCC(=O)O)CC(=O)O)NC(=O)[C@@H]1CNCC[C@H]1NC(=O)C[C@@H](NC(=O)C[C@H](Cc1ccccc1)NC(=O)[C@@H]1CCCC[C@H]1N)C(C)C	2%	.	.
CN(CCOc1ccc(-c2ccn(S(=O)(=O)c3c(Cl)cccc3Cl)n2)cc1)c1ccccn1	-3%	5%	11
CC1(C)CCCC2(C)C3C(O)CC2(C)C(O)C31 (centres undefined)	-4%	-2%	.
c1ccc(Nc2ncncc2-c2ccoc2)cc1	.	-11%	.
CS(=O)(=O)N1CCC2(CC1)CN(c1ncccn1)C2	2%	-1%	.
COc1cc(/C=C2/C(=O)NN(c3cccc(F)c3)C2=O)ccc1OC(=O)c1ccco1	-4%	.	-81*
COc1cc(C)c(C)cc1S(=O)(=O)N1CCN(Cc2ccc3c(c2)OCO3)CC1	-15%	20%	2
N#Cc1ccc(N2C(=O)[C@@H]3C(C(=O)C(c4ccccc4)c4ccccc4)=NN[C@@H]3C2=O)cc1	-1%	.	25
CCNc1ncc2nc(CCc3ccccc3)c(=O)n(CCC#N)c2n1	.	-9%	.
CC1(C)S[C@@H]2[C@H](NC(=O)C(N)c3ccccc3)C(=O)N2[C@H]1C(=O)O (some centres undefined)	6%[25.6 µM]	3%[25.6 µM]	.
O=C(CCCCCN1C(=O)c2cccc3cccc(c23)C1=O)NO	-9%[0.00818 µM]	?	.
O=C(Nc1ccccc1C(=O)N/N=C/c1ccco1)c1ccc(F)cc1	-11%	.	-86*
O=C(Nc1ccccc1C(=O)N/N=C/c1ccco1)c1ccccc1	-2%	.	7
Cn1c(=O)c(-c2ccc(F)cc2)nc2cncnc21	-1%	2%	.
CS(=O)(=O)N1CCC2(CCN(Cc3ccc(C#N)cc3)CC2)CC1	-1%	3%	.
CC1C/C(=C/c2cccs2)C(=O)/C(=C/c2cccs2)C1 (centres undefined)	-5%	.	-113*
SMILES	12-hLO inh	15-hLO-2 inh	PNC inhibitor
Oc1c(Cl)cc(Cl)cc1C(C#Cc1ccccc1)N1CCOCC1 (centres undefined)	-4%	-13%[11.4 µM]	?
COc1cc(O)oc1C=Nc1ccc(Oc2ccccc2)cc1	-4%	-7%	?
O=C(Nc1ccccc1)c1ccccc1OCc1cccc([N+](=O)[O-])c1	0%	.	-99*
O=C(NCCOC(=O)c1ccncc1)c1ccccc1	-1%	5%	-6
N#Cc1c(N)n[nH]c1-c1cc2c([nH]1)CCCC2	-11%	.	-100*
CCOC(=O)c1cnc(SC)nc1Oc1cccc(NS(=O)(=O)c2ccc(Cl)cc2)c1	9%	.	-100*
CCN1CCN(C(=O)C2c3cc(OC)c(OC)cc3C(=O)N(C)C2c2ccc(SC)cc2)CC1 (centres undefined)	3%	.	-100*
CC(C)c1cccc2nc3c(c(C(C)(C)C)c12)Cn1c-3cccc1=O	-5%	-17%	.
Cc1nnc(N2C(=O)c3cccc4cccc(c34)C2=O)s1	5%	3%	-111*
N[C@H](Cc1ccc(F)cc1)C(=O)O	-2%	-10%	.
O=C(CSc1nnnn1-c1ccccc1)CC(=O)Nc1ccc(Cl)cc1	10µM*	-13%	35
